These results are taken from the OligoGym collection.
Further: reference of the scale not given here.

The target of the first assay is SNX29. The assay can be described thus: pooled miR-30 sensor sort-seq; sequence = guide strand. Conditions: shRNA.
TAACTTGTGGTGCAAACTCCTG came in with a sensor-assay potency score (higher = more potent) of -1.57.

As for TTCTTTCGTAGGAGCTTGCGAG, the sensor-assay potency score (higher = more potent) was -0.569. The same measure, in the same setting: in the case of TTTTATCCGGATGTAGACCTGA it was 0.194; in that of TACTTGTTTTGTAACTTGTGGT, 0.289. On the same count and under the same terms, in the case of TTTCTTTCGTAGGAGCTTGCGA it was -0.585. On the same count and under the same terms, in the case of TTGAGCACCTCGTTCTCTCTGG it was -0.561; in that of TTCATCGTCTTTTATCCGGATG, -0.658. AACTTCTCCATCAACACTCCAA displayed a sensor-assay potency score (higher = more potent) of 0.0779. On to TTCTGGAGCTGCTTTCTCCGTT, for which the sensor-assay potency score (higher = more potent) was -0.513. The same measure, in the same setting: in the case of TTGGACTTTGAGCACCTCGTTC it was -0.779; in that of TTCTTCAGCAATTTCTCCCGGC, 0.0945.

The next assay addresses SNX32. The assay is described as above. As to conditions: shRNA.
With TGAACAGTGAATTTCACCTTGT, the sensor-assay potency score (higher = more potent) was found to be 0.317.

Turning to TTTGAGCTCCAGCTCTGCCAGC, the sensor-assay potency score (higher = more potent) was -1.19. The same measure, in the same setting: in the case of TTAGCTGGTTGACTTCCTGTGT it was 0.0166; in that of TACTCCAACAGGAAGGTCCTCT, 0.509; in that of TTCTGTAGCTTTTCCCTCGAAG, -0.129. For TAAGGAGCTGTCTCCCTGCAGA, the sensor-assay potency score (higher = more potent) was -1.06. Still for that read-out and setting: in the case of TTGAACAGTGAATTTCACCTTG it was 0.337; in that of TTTCGAAAAGAGGAGACCCGGC, -0.633; in that of AATTTGAGGAAGCTCGTCCTTA, -0.0375. On the same count and under the same terms, in the case of TGCGTCAGAAATCTCCACCTGT it was 0.185; in that of TTCGTGCATCGCAACTGTCTTC, -0.785.
